# Test results: PubChem BioAssay AID1645838 (ICCB-Longwood Screening Facility, Harvard Medical School, 2021)
# Several values for one entry are separate records, joined by “and”; a condition that tells them apart may be missing. Equal values may be shown once. In all, about 2,000 compounds went through this assay and about 100 (5%) were called active. The sample holds actives, similar compounds and a random draw of the others, so the mix is not that of the screen. No stated cut-off is given here; in the data, active means z-score above about 2; inactive means the rest.
# Experiment: supercomplex reporter luminescence per Hoechst cell count – Hoechst nuclei count (AID 1645838);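 further: control cybrid cells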;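 on z-score: higher means more mitochondrial supercomplex formation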
# Details: Cells, luminescence/Hoechst cell count ratio; for z-score: stronger effect = higher value; for cell count: measured here: cell number, Hoechst nuclei count
# [1] = library stock concentration (final well concentration not given) 80 uM
# [2] = library stock concentration (final well concentration not given) 400 uM
# [3] = library stock concentration (final well concentration not given) 2 mM
# [4] = library stock concentration (final well concentration not given) 10 mM
# [5] = library stock concentration (final well concentration not given) 46 uM
# [6] = library stock concentration (final well concentration not given) 278 uM
# [7] = library stock concentration (final well concentration not given) 1.67 mM
smiles,measurement,setting,value
CC(=O)Nc1ccc(C(=O)Nc2sc(Nc3ccccc3)nc2C(N)=O)cc1,z-score,[1],0.365 (inactive)
same,z-score,[2],0.37 (inactive)
same,z-score,[3],2.89 (active)
same,z-score,[4],5.1 (active)
same,cell count,[1],5180
same,cell count,[2],5070
same,cell count,[3],3500
same,cell count,[4],2950
COc1ccc(C(=O)Nc2sc(Nc3ccccc3)nc2C(N)=O)cc1,z-score,[1],0.24 (inactive)
same,z-score,[2],0.382 (inactive)
same,z-score,[3],-0.143 (inactive)
same,z-score,[4],1.05 (inactive)
same,cell count,[1],4690
same,cell count,[2],4800
same,cell count,[3],4780
same,cell count,[4],4300
CC(=O)Nc1ccc(NC(=S)NC(=O)c2ccc(C(C)(C)C)cc2)cc1,z-score,,1.3 (inactive)
same,cell count,,5410
CCCCC[C@H](O)CC[C@@H]1[C@@H](CCCCCCC(=O)O)[C@@H](O)C[C@H]1O,z-score,,-0.187 (inactive)
same,cell count,,5660
COc1cc(Nc2ncc(F)c(Nc3ccc4c(n3)NC(=O)C(C)(C)O4)n2)cc(OC)c1OC,z-score,[1],-0.348 (inactive)
same,z-score,[2],-0.268 (inactive)
same,z-score,[3],0.433 (inactive)
same,z-score,[4],2.15 (active)
same,cell count,[1],4400
same,cell count,[2],3910
same,cell count,[3],3800
same,cell count,[4],1990
CCCCCCCCCCCCCCNC(=O)C1CCCCC1,z-score,,-0.131 (inactive)
same,cell count,,5060
COc1cc(C(C)C)c2c(c1)S(=O)(=O)N(COc1cc(=O)n3cccc(OCCN4CCCCC4)c3n1)C2=O,z-score,[5],-0.456 (inactive)
same,z-score,[6],-0.0963 (inactive)
same,z-score,[7],-0.654 (inactive)
same,z-score,[4],-0.644 (inactive)
same,cell count,[5],7070
same,cell count,[6],6790
same,cell count,[7],6790
same,cell count,[4],5780
CC(=O)c1c(C)c2cnc(Nc3ccc(N4CCNCC4)cn3)nc2n(C2CCCC2)c1=O,z-score,[5],-0.186 (inactive)
same,z-score,[1],-0.0747 (inactive)
same,z-score,[6],0.0516 (inactive)
same,z-score,[2],0.049 (inactive)
same,z-score,[7],1.11 (inactive)
same,z-score,[3],0.264 (inactive)
same,z-score,[4],-0.00116 (inactive) and 1.25 (inactive)
same,cell count,[5],4850
same,cell count,[1],4290
same,cell count,[6],4600
same,cell count,[2],4340
same,cell count,[7],3490
same,cell count,[3],4140
same,cell count,[4],4170 and 3080
CN(C)C(=O)c1cc2cnc(Nc3ccc(N4CCNCC4)cn3)nc2n1C1CCCC1,z-score,[1],0.288 (inactive)
same,z-score,[2],0.657 (inactive)
same,z-score,[3],1.74 (inactive)
same,z-score,[4],2.33 (active)
same,cell count,[1],5680
same,cell count,[2],5400
same,cell count,[3],4600
same,cell count,[4],3840
CCCCC/C=C\C/C=C\C/C=C\C/C=C\CCCCN1C(=O)C=CC1=O,z-score,,0.0996 (inactive)
same,cell count,,4710
Nc1nc2c([nH]c(=O)n2[C@H]2C[C@H](O)[C@@H](CO)O2)c(=O)[nH]1,z-score,,-0.23 (inactive)
same,cell count,,5380
O=C(Nc1ccc(N2CCOCC2)cc1)c1n[nH]c2ccccc12,z-score,[1],0.294 (inactive)
same,z-score,[2],0.396 (inactive)
same,z-score,[3],-0.44 (inactive)
same,z-score,[4],0.0641 (inactive)
same,cell count,[1],5020
same,cell count,[2],4770
same,cell count,[3],4900
same,cell count,[4],4350
CCCCC[C@H](O)/C=C/[C@H]1C(=O)C[C@H](O)[C@@H]1CCCCCCCO,z-score,,0.644 (inactive)
same,cell count,,4950
O=C(Nc1cccc(Nc2ncc(Br)c(NCCc3cnc[nH]3)n2)c1)N1CCCC1,outcome,library stock 10 mM,inactive; censored for cell count
same,z-score,[5],-0.139 (inactive)
same,z-score,[1],-0.647 (inactive)
same,z-score,[6],0.0145 (inactive)
same,z-score,[2],-0.129 (inactive)
same,z-score,[7],3.24 (active)
same,z-score,[3],0.129 (inactive)
same,cell count,[5],5940
same,cell count,[1],4860
same,cell count,[6],6000
same,cell count,[2],4520
same,cell count,[7],2060
same,cell count,[3],3760
